Several values for one entry are separate records, joined by “and”; a condition that tells them apart may be missing. Equal entries are not always repeated. Out of some 5,500 compounds screened, about 2,000 (36%) were called active. About 18% were inconclusive and are not listed. Rule as the data show it: active = normalized growth mostly below about 0.91 (no sharp cut-off); inconclusive = no clear call, values can overlap the other calls; inactive = mostly above about 0.92. This is one part of the list.
Assay: chemical genetic growth profiling, strain panel (AID 1159580);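 also: tested at 20 µM; growth read once vehicle control cultures reached saturation at 30 °C; 1 = growth at the plate median or of vehicle wells; lower values mean less growth of the strain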
Settings: S. cerevisiae deletion strains, growth OD

Measured: normalized growth

Cn1nnnc1SCC1=C(C(=O)O)N2C(=O)C(NC(=O)C(O)c3ccccc3)C2SC1 (configuration not stated)
inactive: locus YAL013W, strain DEP1, stronger effect = lower value 1.02 | locus YAL021C, strain ccr4, stronger effect = lower value 0.97 | locus YAL026C, strain drs2, stronger effect = lower value 0.972 | locus YAL030W, strain snc1, stronger effect = lower value 0.983 | locus YBL061C, strain skt5, stronger effect = lower value 0.97 | locus YBR009C, strain hhf1, stronger effect = lower value 0.988 | locus YBR021W, strain FUR4, stronger effect = lower value 1.01 | locus YBR023C, strain chs3, stronger effect = lower value 0.964 | locus YBR171W, strain sec66, stronger effect = lower value 0.945 | locus YBR229C, strain ROT2, stronger effect = lower value 1.01 | locus YBR231C, strain swc5, stronger effect = lower value 0.991 | locus YBR279W, strain paf1, stronger effect = lower value 0.977 | locus YCL011C, strain gbp2, stronger effect = lower value 0.971 | locus YCL016C, strain dcc1, stronger effect = lower value 0.967 | locus YCL029C, strain bik1, stronger effect = lower value 0.996 | locus YCL061C, strain MRC1, stronger effect = lower value 0.968 | locus YCL069W, strain vba3, stronger effect = lower value 0.973 | locus YCR088W, strain abp1, stronger effect = lower value 0.975 | locus YDL005C, strain med2, stronger effect = lower value 0.972 | locus YDL035C, strain GPR1, stronger effect = lower value 1.03 | locus YDL040C, strain nat1, stronger effect = lower value 0.984 | locus YDL074C, strain BRE1, stronger effect = lower value 1.05 | locus YDL101C, strain DUN1, stronger effect = lower value 1.02 | locus YDL134C, strain PPH21, stronger effect = lower value 1.02 | locus YDL185W, strain tfp1, stronger effect = lower value 1 | locus YDL192W, strain arf1, stronger effect = lower value 1 | locus YDR001C, strain nth1, stronger effect = lower value 0.979 | locus YDR069C, strain doa4, stronger effect = lower value 0.978 | locus YDR101C, strain arx1, stronger effect = lower value 0.99 | locus YDR137W, strain rgp1, stronger effect = lower value 0.943 | locus YDR150W, strain NUM1, stronger effect = lower value 1.03 | locus YDR159W, strain sac3, stronger effect = lower value 0.985 | locus YDR162C, strain NBP2, stronger effect = lower value 1.06 | locus YDR195W, strain ref2 0.969 | locus YDR297W, strain sur2, stronger effect = lower value 0.983 | locus YDR318W, strain mcm21, stronger effect = lower value 0.996 | locus YDR334W, strain swr1, stronger effect = lower value 0.964 | locus YDR335W, strain msn5, stronger effect = lower value 0.978 | locus YDR388W, stronger effect = lower value 0.991 | locus YDR392W, strain spt3, stronger effect = lower value 0.873 | locus YDR502C, strain sam2, stronger effect = lower value 1.01 | locus YEL003W, strain gim4, stronger effect = lower value 0.995 | locus YEL037C, strain rad23, stronger effect = lower value 0.972 | locus YEL061C, strain CIN8 (second series), stronger effect = lower value 0.978 | locus YEL061C, strain CIN8, stronger effect = lower value 1.01 | locus YER015W, strain faa2, stronger effect = lower value 0.99 | locus YER016W, strain bim1, stronger effect = lower value 0.995 | locus YER110C, stronger effect = lower value 0.997 | locus YER111C, strain swi4, stronger effect = lower value 0.96 | locus YER155C, strain BEM2 (second series), stronger effect = lower value 0.973 | locus YER155C, strain BEM2, stronger effect = lower value 1.02 | locus YER167W, strain BCK2, stronger effect = lower value 1.02 | locus YFR010W, strain ubp6, stronger effect = lower value 0.974 | locus YGL078C, strain dbp3, stronger effect = lower value 1 | locus YGL086W, strain mad1, stronger effect = lower value 1 | locus YGL167C, strain pmr1, stronger effect = lower value 0.967 | locus YGL173C, strain kem1, stronger effect = lower value 0.97 | locus YGL227W, strain vid30, stronger effect = lower value 0.984 | locus YGL240W, strain doc1, stronger effect = lower value 0.992 | locus YGL248W, strain PDE1, stronger effect = lower value 1.02 | locus YGL253W, strain hxk2, stronger effect = lower value 0.98 | locus YGR078C, strain PAC10, stronger effect = lower value 1.05 | locus YGR135W, strain pre9, stronger effect = lower value 1.01 | locus YGR229C, strain SMI1, stronger effect = lower value 1.03 | locus YGR252W, strain gcn5, stronger effect = lower value 0.972 | locus YHR013C, strain ard1, stronger effect = lower value 0.952 | locus YHR027C, strain rpn1, stronger effect = lower value 0.968 | locus YHR030C, strain SLT2, stronger effect = lower value 1.01 and 0.991 | locus YHR079C, strain IRE1 (second series), stronger effect = lower value 1 | locus YHR079C, strain IRE1, stronger effect = lower value 0.984 | locus YHR094C, strain hxt1, stronger effect = lower value 1 | locus YHR129C, strain ARP1, stronger effect = lower value 1.01 | locus YHR142W, strain chs7, stronger effect = lower value 0.951 | locus YHR200W, strain rpn10, stronger effect = lower value 1.01 | locus YIL066C, strain RNR3, stronger effect = lower value 1.02 | locus YIL073C, strain SPO22, stronger effect = lower value 1.03 | locus YIL125W, strain kgd1, stronger effect = lower value 1.01 | locus YIR030C, strain dcg1, stronger effect = lower value 1 | locus YJL092W, strain hpr5, stronger effect = lower value 0.976 | locus YJL095W, strain BCK1 (second series), stronger effect = lower value 0.987 | locus YJL095W, strain BCK1, stronger effect = lower value 1.02 and 0.987 | locus YJL115W, strain asf1, stronger effect = lower value 0.958 | locus YJL129C, strain trk1, stronger effect = lower value 0.973 | locus YJL134W, strain LCB3, stronger effect = lower value 1.01 | locus YJL154C, strain vps35, stronger effect = lower value 0.982 | locus YJL164C, strain tpk1, stronger effect = lower value 0.954 | locus YJL166W, strain qcr8, stronger effect = lower value 0.968 | locus YJL168C, strain set2, stronger effect = lower value 0.995 | locus YJL187C, strain SWE1 (second series), stronger effect = lower value 1.02 | locus YJL187C, strain SWE1, stronger effect = lower value 0.974 | locus YJR043C, strain POL32, stronger effect = lower value 1.02 | locus YJR066W, strain TOR1, stronger effect = lower value 0.938
